Laboratory results taken from PubChem BioAssay (NCI).
About 83,000 compounds went through this panel and 20% of them were active in at least one assay; those are over-represented in the sample as a whole.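 Testing used 96-well plates and a 48-hour single-concentration exposure. Example: -40 means 40% of the starting cells died.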 A number with no mark means an inactive call. The source made the active and inactive calls. How the source made its calls: active means growth percent below 10; inactive means the rest.

Assays:
Assay in all cases: NCI-60 one-dose screen, 48 h (100 = growth as untreated, 0 = no growth, -100 = all killed)
SK-MEL-2 melanoma = conditions: 10 µM unless noted
EKVX NSCLC = conditions: 10 µM
SN12C renal = conditions: 10 µM unless noted
UO-31 renal = conditions: 10 µM unless noted
TK-10 renal = conditions: 10 µM unless noted
ACHN renal = conditions: 10 µM unless noted
CAKI-1 renal = conditions: 10 µM unless noted
A498 renal = conditions: 10 µM unless noted
CCRF-CEM leukemia = conditions: 10 µM
MOLT-4 leukemia = conditions: 10 µM unless noted

SMILES	growth (SK-MEL-2 melanoma)	growth (EKVX NSCLC)	growth (SN12C renal)	growth (UO-31 renal)	growth (TK-10 renal)	growth (ACHN renal)	growth (CAKI-1 renal)	growth (A498 renal)	growth (CCRF-CEM leukemia)	growth (MOLT-4 leukemia)
CCOC(=O)NNc1[nH]c(-c2ccc(OC)cc2)cc1C#N	105%	102%	94.7%	87.8%	92.7%	81.2%	121%	99.8%	7.58% (active)	8.55% (active)
CC1(C)Oc2cc3oc(=O)ccc3cc2C[C@@H]1OCCOS(=O)(=O)c1ccc(C#N)cc1	102%	107%	91.5%	83.5%	101%	95.2%	86.3%	79.6%	98.6%	92%
C/C=C(/C)C(=O)OC1C=C(CO)C(=O)C(OC(=O)C2(C)OC2C)C1C(C)C (stereo unspecified)	-49.7% (active)	-11.8% (active)	-44.4% (active)	-96.3% (active)	-31.8% (active)	-96.8% (active)	-23.6% (active)	1.46% (active)	1.28% (active)	-3.66% (active)
CCCCN(CCCC)CC(O)CN(CC)CC (stereo unspecified)	91.5%	107%	96.4%	72.8%	92.7%	102%	93.8%	111%	104%	96%
COc1cc2ncnc(Nc3ccc4c(cnn4C(=O)Nc4ccccc4)c3)c2cc1OC	103%	85.2%	82.1%	65.3%	72.3%	94.2%	76.9%	65.1%	31.6%	
CCCCCCCCCC[N+](C)(C)C	56.3%	72.9%	29.5%	72.9%	-25.1% (active)	24.9%	58.4%	32.9%	-18.8% (active)	-0.229% (active)
COc1cc(-c2nc3c(c(C)nc4c3nnn4-c3ccccc3)c(=O)o2)cc(OC)c1OC	107%	115%	102%	87.9%	104%	103%	94.8%	61.1%	96.2%	102%
Cc1c(C(N)=O)sc2c1c(=O)n(Cc1ccccc1)c1nnc(S(C)(=O)=O)n21	80.6%	98%	80.3%	85.6%	93.1%	100%	86.5%	95.5%		
CC(=O)/C(=C/c1ccc(-c2ccccc2)cc1)C(=O)c1ccccc1	99.1%	100%	92.7%	76.3%	103%	88.3%	91.3%	96.5%	38.6%	5.31% (active)
Cc1ccc(C(=O)Nc2ccc(CN3CCN(C)CC3)c(C(F)(F)F)c2)cc1C#Cc1cncc2ncccc12	-78.7% (active)	-71.8% (active)	-98.2% (active)	-96.3% (active)	-98.8% (active)	-98.9% (active)	1.96% (active)	-95.5% (active)	-56.2% (active)	
COc1ccc(C2C3(C#N)C(N)=NC(=C(C#N)C#N)C23C#N)cc1OC (stereo unspecified)	104%	94.6%	109%	91%	114%	106%	86.9%	101%	92.3%	102%
c1ccc(Nc2ccccn2)cc1	102%	108%	94.6%	88%	95.5%	106%	101%	122%	85%	84%
Cc1ccc2c(c1)C(=O)CCS2	119%	100%	101%	83.8%	90.8%	107%	99%	82.8%	109%	118%
Nc1ccc(S(=O)(=O)Nc2cc(F)cc(F)c2)cc1	94.5%	80.4%	105%	85.4%	112%	98.7%	100%	95%	93.4%	72.7%
O=C(Nc1ccc(Cl)cn1)C1(c2ccccc2)CCCCC1	116%	96%	106%	181%	126%	112%	120%	141%	14.1%	63.3%
COc1ccc2c(N)ncc(C#Cc3cc(C(=O)Nc4ccc(CN5CCN(C)CC5)c(C(F)(F)F)c4)cnc3C)c2c1	-15.4% (active)	-1.21% (active)	-45.4% (active)	-45.1% (active)	-60.2% (active)	-78.5% (active)	39.9%	15.4%	-25.4% (active)	-36.6% (active)
O=C(NCCCl)Nc1nccnc1OCc1ccc(F)cc1	100%	97.5%	94.1%	86.8%	138%	105%	89.6%	105%	96%	91.9%
Brc1ccc(-c2nc3ccccc3s2)cc1	105%	75.4%	95%	59.5%	142%	92%	73.4%	77.2%	95.5%	88.1%
COC(=O)c1ccc2[nH]c(O)c(C(=Nc3ccc(N(C)C(=O)CN4CCN(C)CC4)cc3)c3ccc(N)cc3)c2c1	93.1%	95.5%	50.4%	75.6%	76.4%	94.7%	63.9%	92.7%	60.4%	52.3%
CCCCCCCCc1ccc(OCCOCC[N+](C)(C)CC)cc1 (tested in a mixture with another compound)	11.5%	71%	21.5%	89.4%	96.1%	102%	98.8%	73.8%	28.7%	51.4%
Cc1ccc(C(=O)Nc2ccc(CN3CCN(C)CC3)c(C(F)(F)F)c2)cc1C#Cc1cnc(N)c2ccc(C#N)cc12	25.1%	53.4%	24.1%	14.3%	52.7%	9.19% (active)	33.6%	35.7%	7.71% (active)	-8.2% (active)
COc1cc2oc(-c3ccc(NC(=O)c4ccccc4)cc3)cc(=O)c2c(OC)c1OC	92.1%	90.8%	83.7%	88.7%	91.8%	83.5%	96.8%	90.9%	82.2%	92.2%
C=CC1CN2CCC1CC2C(O)c1ccnc2ccc(OC)cc12 (stereo unspecified)	2.09% (active)	102%	98.7%	60.2%	108%	97.9%	103%	108%	106%	106%
CC(=O)c1cc(Nc2cc(C)nc(N)n2)cc(C(C)=O)c1	100%	101%	94.1%	92.7%	94.8%	102%	87%	91.7%	86.9%	91.2%
CC(O)C(N)=O (stereo unspecified)	111%	99.6%	106%	97%	108%	104%	95.6%	103%	102%	110%
CCCOC(=O)c1c(C)n(C)c2scc[n+]12	76.4%	43%	92.4%	81.3%	104%	85.8%	58.7%	48.8%	-67.1% (active)	-44.4% (active)
Cc1nc(NC(=S)Nc2ccc(F)cc2)sc1C(=O)NNC(=S)Nc1ccc(F)cc1	3.22% (active)	63.2%	71.8%	38.7%	43.5%	65.3%	101%	53.6%	40.1%	36.5%
